Measurements taken from the supplement of paper PMC6555819.

Key:
Assay in all cases: PBM binding z-score (relative to random genomic background probes); higher = stronger binding; sequences stand for … in GC…GCGATTGACAGCGTAGAATGAAGG
[1] = tested on: FXR:RXRa (NR concentration 270 nM, RXRa partner concentration 90 nM)
How it was run: (§1)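 Antibodies against each partner of ligand-free nuclear receptor dimers (one per run) detected binding on custom Agilent 4×180K protein-binding microarrays after 1 h incubation. The double-stranded probes had 34-nt variable regions carrying direct-repeat seeds, single-nucleotide variants, half-site ablations and random human genomic background sequences. Binding z-scores, from regression-normalized fluorescence, use the random background probes as reference.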

[2] = tested on: LXRa:RXRa (NR concentration 270 nM, RXRa partner concentration 90 nM)
How it was run: as §1

[3] = tested on: LXRa homodimer (NR concentration 270 nM)
How it was run: as §1

[4] = tested on: LXRb:RXRa (NR concentration 270 nM, RXRa partner concentration 90 nM)
How it was run: as §1

[5] = tested on: LXRb homodimer (NR concentration 270 nM)
How it was run: as §1

[6] = tested on: PPARa:RXRa (NR concentration 270 nM, RXRa partner concentration 90 nM)
How it was run: as §1

[7] = tested on: PPARg:RXRa (NR concentration 180 nM, RXRa partner concentration 90 nM)
How it was run: as §1

[8] = tested on: PPARg:RXRa 270nM:90nM, anti-RXR (NR concentration 270 nM, RXRa partner concentration 90 nM)
How it was run: as §1

[9] = tested on: PPARg:RXRa 30nM:10nM, anti-RXR (NR concentration 30 nM, RXRa partner concentration 10 nM)
How it was run: as §1

[10] = tested on: PPARg:RXRa 90nM:30nM, anti-RXR (NR concentration 90 nM, RXRa partner concentration 30 nM)
How it was run: as §1

[11] = tested on: PPARg:RXRa DBDmut IVT, anti-RXR (DBD mutation: RXRa K156A/R161A, NR concentration 270 nM, RXRa partner concentration 90 nM)
How it was run: as §1

[12] = tested on: PPARg:RXRa IVT, anti-PPARg (NR concentration 270 nM, RXRa partner concentration 90 nM)
How it was run: as §1

[13] = tested on: PPARg DBDmut:RXRa IVT, anti-PPARg (DBD mutation: PPARg1 K132A/R137A, NR concentration 270 nM, RXRa partner concentration 90 nM)
How it was run: as §1

[14] = tested on: PPARg DBDmut IVT, anti-PPARg (DBD mutation: PPARg1 K132A/R137A, NR concentration 270 nM)
How it was run: as §1

[15] = tested on: PPARg homodimer (NR concentration 180 nM)
How it was run: as §1

[16] = tested on: PXR:RXRa (NR concentration 270 nM, RXRa partner concentration 90 nM)
How it was run: as §1

[17] = tested on: PXR homodimer (NR concentration 270 nM)
How it was run: as §1

[18] = tested on: RARa:RXR (NR concentration 270 nM, RXRa partner concentration 90 nM)
How it was run: as §1

[19] = tested on: RARa homodimer (NR concentration 270 nM)
How it was run: as §1

[20] = tested on: RARb:RXRa (NR concentration 270 nM, RXRa partner concentration 90 nM)
How it was run: as §1

Sequence | PBM binding z-score [1] | PBM binding z-score [2] | PBM binding z-score [3] | PBM binding z-score [4] | PBM binding z-score [5] | PBM binding z-score [6] | PBM binding z-score [7] | PBM binding z-score [8] | PBM binding z-score [9] | PBM binding z-score [10] | PBM binding z-score [11] | PBM binding z-score [12] | PBM binding z-score [13] | PBM binding z-score [14] | PBM binding z-score [15] | PBM binding z-score [16] | PBM binding z-score [17] | PBM binding z-score [18] | PBM binding z-score [19] | PBM binding z-score [20]
TCTGCTAGGTCAACGATGGTCAACTAATCTGCTA | 3.62 | 3.21 | 0.113 | 2.15 | 0.0398 | 3.3 | 2.54 | 3.18 | 1.79 | 2.6 | 4.51 | 4.3 | 0.357 | 0.326 | 1.75 | 2.4 | -0.851 | 2.39 | -0.654 | 4.12
TCTGCTAGGTCAGATGGTCAGCTAACGAGCTGCC | 1.36 | 0.977 | -0.468 | 0.356 | -0.258 | 1.86 | 1.57 | 2.53 | 1.8 | 2.34 | 2.66 | 2.86 | 0.906 | -0.32 | 0.276 | 0.315 | -0.95 | 1.22 | -1.27 | 3.32
AATACAGGGTCATCGTAGGCCAGAATACGCACAG | 7.14 | 6.31 | 2.07 | 4.74 | 1.07 | 5.64 | 6.6 | 5.68 | 2.64 | 4.45 | 2.86 | 4.2 | 1.53 | 0.878 | 1.87 | 4.6 | 0.787 | 4.56 | 1.11 | 4.31
CCTGCTAGGTAATGGTCAGCTAATCTACAGTATG | -0.151 | -0.438 | -0.575 | -0.764 | -0.48 | -0.344 | -0.182 | -0.104 | -0.225 | -0.424 | 1.12 | 0.132 | -0.293 | -0.811 | -0.722 | -0.534 | -0.524 | -0.39 | 0.217 | 0.113
CCGAGTAGGTTATGGGGAATTCAGGCAACGGTGA | 0.109 | 0.544 | 0.111 | 0.918 | 0.311 | 1.23 | 1.46 | 2.43 | 0.671 | 1.48 | 3.51 | 2.6 | -0.221 | 0.307 | 1.64 | 0.204 | 0.469 | 0.654 | 0.587 | 0.784
AGAATGAGGTTATTAAGATGAGGGAATTGCGGTC | 1.61 | 1.5 | 0.433 | 1.3 | 0.12 | 2.54 | 1.22 | 1.46 | 0.735 | 1.12 | 2.83 | 1.97 | 1.19 | 0.341 | 1.28 | 1.03 | 0.85 | 1.22 | 1.23 | 1.41
CCTACTGGGCCCAGGTCATTGATCAGTCAAAGCA | 1.37 | 1.52 | 0.696 | 1.88 | -0.506 | 2.17 | 0.602 | 1.4 | 0.0346 | 0.505 | -0.465 | 1.3 | -0.756 | -1.2 | 0.811 | 1.72 | 0.241 | 2.05 | 0.064 | 1.95
CCTCGGAGGACAACAGGGGGTCAGAGCTGCCAGA | 1.81 | 2.48 | 0.582 | 3.99 | 2.09 | 3.22 | 1.09 | 1.92 | -0.264 | 1.13 | -0.238 | 1.33 | 0.527 | 1.03 | 1.56 | 3.18 | 0.0814 | 3.3 | 0.607 | 2.71
GTACCAAGGTGAATAGGTCGTTCATGAGTAGGCG | 0.8 | 1.02 | 0.137 | 0.601 | -0.594 | 2.17 | 1.4 | 1.69 | 0.0443 | 0.958 | 1.96 | 2.71 | 0.421 | -1.06 | 0.765 | 0.908 | -0.0414 | 1.62 | -0.236 | 2.12
CCTTACGGGTCAAGGTTAGAGCACGGGTGGTACG | 5.52 | 3.41 | -0.175 | 2.64 | -0.214 | 4.92 | 4.33 | 4.83 | 1.86 | 3.37 | 1.69 | 3.34 | 0.826 | 0.266 | 2.42 | 3.08 | -0.133 | 3.92 | 0.744 | 4.13
TAGCCTAGGTCATGCCGGCCAGTATAGTGTCGGC | 3.44 | 2.68 | 0.0179 | 1.57 | -0.0168 | 3.07 | 1.99 | 2.08 | 0.0348 | 1.34 | 1.13 | 2.47 | -0.929 | -0.11 | 0.237 | 0.798 | -0.486 | 1.77 | -0.917 | 3.48
CTACCAAGGTGAACAAGGTGGTTGATTACTATTC | 0.298 | 0.0424 | -0.231 | 0.391 | -0.589 | 1.21 | 0.492 | 0.416 | -0.231 | 0.026 | 2.63 | 2.27 | 0.24 | -0.57 | 0.187 | 0.111 | 0.0854 | 0.44 | 0.0119 | 1.43
ATCTCTAGGTAACCAAGTTTAGTGAATGCCGAAC | 0.39 | 0.24 | 0.318 | 0.275 | 0.481 | 0.803 | 0.412 | 0.529 | 0.254 | 0.616 | 3.62 | 2.79 | 0.887 | 1.75 | 0.787 | 0.564 | 0.333 | 0.55 | 1.08 | 0.627
